Drawing on PubChem BioAssay AID720537 (National Center for Advancing Translational Sciences (NCATS), 2013), this text covers Potency for 70 molecules.

Out of some 1,600 compounds screened, about 55 (3%) were called active. Not shown: some 10% with an inconclusive outcome. Calls follow the shape of the dose curve; as a rule, active = well fitted inhibition curve with a large enough effect; inconclusive = small, poorly fitted or top-dose-only effect; inactive = no such curve, though single readings can be large or run the other way. These entries were drawn from the full list. Entries that show only a call come without a potency.
Potency is read from the fitted curve at half-maximal effect.

The nature of the assay: qHTS for Inhibitors of TGF-b: Hit Validation in HepG2 Cells using COP promoter. Also: nearly all actives have a fitted effect of over 70% in size. As to conditions: HepG2 COP-GFP TGF-b reporter, GFP fluorescence, 18 h, cells stimulated by added recombinant TGF-beta; series mostly up to 46.1 µM. The source says: TGF-b is a main component in the TGF-b signaling pathway which plays diverse roles in cellular and development pathways. TGF-b is the mediated by the transcription factors Smads. Although the Smad-dependent pathway is the primary canonical TGF-b signaling node, TGF-b1 can also activate alternative signaling pathways, including those involving MAPK (ERK, JNK and p38). This interaction may mediate or enhance Smad-dependent responses, or can exert Smad-independent effects. The complexity of this signaling cascade allows the TGF-b superfamily to perform unique, overlapping or redundant functions. We believe that targeting the TGF-beta pathway at the Smad-transcription factor level may eliminate the consequences of disrupting the entire pathway and offer specificity without affecting other signaling pathways. Smad3 is the primary transducer of TGF-b's signals and Smad3 regulates many functions attributed to TGF-b signaling. We hypothesize that Smad3 inhibitors will selectively eliminate Smad3-specific TGF-beta signals without undesired off-target effects. We aim to identify Smad3-small molecule antagonists using a quantitative high throughput screening (qHTS) approach. A high-throughput assay was developed to screen the NIH Molecular Libraries Small Molecule Repository (MLSMR). This is a cell based assay, where TGF-b is tagged with GFP. This assays tests the hits identified from the primary screen in HepG2 cells, but using a cop promoter rather than a caga promoter. True actives from the primary screen will also be active in this assay. NIH Chemical Genomics Center [NCGC] NIH Molecular Libraries Probe Centers Network [MLPCN] MLPCN Grant: MH087449 Assay Submitter (PI): Sushil Rane, National Institute of Diabetes and Kidney Diseases
Suspensions of trypsinized HEPG2 COP-GFP cells were dispensed into white, tissue culture-treated, solid 1536-well plates at 5uL/well (1000 cells/well final concentration) in DMEM medium supplemented with 1% FBS. Plates were incubated at 37 degrees C for 2 hours, after which 23 nL of compounds or DMSO were delivered to each well using a pin tool. One uL of recombinant TGF-beta in DMEM (1% FBS) was then dispensed (500 pg/mL final concentration), and plates were incubated at 37 degrees C for 18 hours. The plates were measured on an Acumen eX3 Explorer plate reader for GFP fluorescence (ex488/em500-530). GFP values were calculated by determining the mean GFP fluorescence of individual cells, and compiling these values for each well to determine a total well GFP signal. The %Activity was determined from the corrected fluorescence values. A titration of the known TGF-B inhibitor SB431542 was included to monitor plate performance, while unstimulated HEPG2 (-TGF-B) control wells were used to normalize %Activity of identified inhibitors; unstimulated wells corresponded to 100%Activity (full inhibition), while stimulated cell controls (+DMSO) were used to normalize 0%Activity (no inhibition). Concentration-response curves were fitted to the signals arising from the resulting fluorescence. The concentration-effect curves were then classified based on curve quality (r2), response magnitude and degree of measured activity, and compounds were subsequently categorized based on their curve class.
(In qHTS, concentration-response curves come from the screen itself.)
As to `O=C(NC1=CC(=O)c2ccccc2C1=O)c1ccccc1`, the Potency is 16.4 µM (active).

Take `Cc1ccc(CN2CC(N3CCC(Cc4ccccc4)CC3)CS2(=O)=O)cc1` (stereo not given): the Potency entry is “inactive”.

On to `CN(C)CCNC(=O)c1ccc(Cl)c2cc3ccccc3nc12`, for which the Potency result is “inactive”.

For the molecule `Cc1cccc(-c2nc(Nc3ccc(O)cc3)c3ccccc3n2)c1`, the Potency entry was “inactive”.

On to `COc1ccc(-c2onc(C)c2-c2ccc3c(c2)OCCO3)c(O)c1`, for which the Potency result is “inactive”.

With `CCOc1ccc(NS(=O)(=O)c2ccc(C(=O)NC3CCN(Cc4ccccc4)CC3)cc2)cc1`, the Potency result was “inactive”.

With `COc1cc(CC(=O)Nc2nc(-c3ccc(F)c(F)c3)cs2)cc(OC)c1OC`, the Potency result is “inactive”.

For `COC(=O)N/N=C/c1cn(CCCOc2ccc(C)cc2)c2ccccc12`, the Potency result was “inactive”.

Regarding `COc1ccccc1CSc1ncc(-c2ccc([N+](=O)[O-])cc2)[nH]1`, the Potency entry is “inactive”.

On to `Cc1ccc(-c2nc3ccc(Br)cn3c2Cc2ccccc2C(F)(F)F)cc1`, for which the Potency entry was “inactive”.

Turning to `c1ccc2cc3c(NCCN4CCOCC4)ccnc3cc2c1`, the Potency entry was “inactive”.

For `O=C(/C(=C/c1cccc(Cl)c1)c1nc2ccccc2[nH]1)c1ccccc1`, the Potency entry is “inactive”.

In the case of `Brc1ccc2nc(-c3ccccc3)c(Cc3ccccc3)n2c1`, the Potency entry was “inactive”.

`COc1ccc(C(=O)c2c3ccc([N+](=O)[O-])cc3[n+]([O-])n2CCCN)cc1`: the Potency result was “inactive”.

For the molecule `COc1cncc(-c2cnc3sc(NCCc4ccccn4)nn23)c1`, the Potency entry is “inactive”.

Turning to `O=C(Nc1ccc(Cl)cc1)Nc1nnc(/C=C/c2ccccc2)s1`, the Potency entry was “inactive”.

Turning to `COc1cc(NC(=O)COC(=O)c2ccc([N+](=O)[O-])s2)cc(OC)c1OC`, the Potency result is “inactive”.

As to `CC(=O)c1ccc(-c2cnc3c(NC=O)cc(-c4cccc(NS(C)(=O)=O)c4)cn23)cc1`, the Potency entry is “inactive”.

Turning to `Cc1ccnc(NC(=O)C2CCN(S(=O)(=O)c3c(C)c(C)cc(C)c3C)CC2)c1`, the Potency result was “inactive”.

Consider `CN(C)c1nc(N)nc(CSc2nnnn2-c2cccc3ccccc23)n1`, for which the Potency result is “inactive”.

Turning to `Cc1cc(C)cc(N(CC(=O)N2CC=C(c3ccccc3)CC2)S(=O)(=O)c2c(C)noc2C)c1`, the Potency entry was “inactive”.

For `CCN(CC)C(=O)C1=C(C)N(Cc2ccc(C(C)(C)C)cc2)C(=O)C(CC(=O)NCc2cccc3ccccc23)C1` (stereo not given), the Potency result is “inactive”.

As to `CCCc1cc(-c2n[nH]c(=S)n2CC)c2ccccc2n1`, the Potency entry was “inactive”.

Regarding `Cc1ccc(C)c(S(=O)(=O)N2CCN(CC(=O)Nc3ccc([N+](=O)[O-])cc3)CC2)c1`, the Potency result was “inactive”.

In the case of `FC(F)(F)c1ccccc1Cc1c(-c2ccccc2)nc2c3ccccc3ccn12`, the Potency result is “inactive”.

As to `COc1cc(/C=C2\Oc3ccc(C#Cc4ccc(O)cc4)cc3C2=O)cc(OC)c1`, the Potency result was “inactive”.

Take `Cc1nc(/N=C(\N)NC(=O)NC2CCCCC2)nc2ccccc12`: the Potency entry is “inactive”.

As for `COc1ccc(-c2csc(NC3OC(=O)c4ccccc43)n2)cc1` (stereo not given), the Potency result is “inactive”.

Turning to `COc1ccc(CNC(=O)C[C@H]2C[C@H](C(=O)N3CCOCC3)[C@@]3(CCC4CCCC4)c4[nH]c5ccc(Cl)cc5c4CCN3C2=O)cc1OC`, the Potency entry was “inactive”.

Regarding `Clc1ccc(Nc2nc(-c3cccs3)cs2)nc1`, the Potency entry was “inactive”.

Regarding `COc1ccc(CC(=O)Nc2ccccc2NC(=O)c2ccco2)cc1OC`, the Potency result is “inactive”.

Consider `Clc1cccc(Cc2c(-c3cccc(Cl)c3)nc3ccc(Cl)cn23)c1`, for which the Potency result was “inactive”.

In the case of `Cn1c(=O)n(C)c2cc(S(=O)(=O)N3CCCc4ccccc43)ccc21`, the Potency result is “inactive”.

Turning to `Fc1cc(F)c2nc(Nc3nc4c(F)cccc4s3)sc2c1`, the Potency entry is “inactive”.

In the case of `O=C(Nc1nnc(S(=O)(=O)N2CCCCCC2)s1)c1cccc(Br)c1`, the Potency result was “inactive”.

`CC(=O)c1cccc(-c2cnc3c(NC=O)cc(-c4ccc(N(C)C)cc4)cn23)c1`: the Potency entry was “inactive”.

As to `CCOC(=O)C1=C(N)N(c2ccc(C)cc2)C2=C(C(=O)CCC2)C1c1cccs1` (stereo not given), the Potency entry was “inactive”.

As to `CCCOc1ccc(F)cc1-c1cc(C(=O)Nc2ccc(F)c(Cl)c2)[nH]n1`, the Potency result was “inactive”.

Take `Cc1ccc(S(=O)(=O)Nc2nc3ccccc3nc2N2CCc3ccccc3C2)cc1`: the Potency result was “inactive”.

As for `COc1cc(NC(=O)c2ccccc2NS(=O)(=O)c2ccc(Cl)s2)cc(OC)c1`, the Potency entry was “inactive”.

`CC1CCc2c(nc3ncnn3c2Nc2ccc(OC(F)(F)F)cc2)C1` (stereo not given): the Potency result was “inactive”.

With `CC(=NNC(=S)N1CCCCCC1)c1ccccn1`, the Potency result was “inactive”.

For `Cc1oc2c(F)c(F)c(F)c(F)c2c1S(=O)(=O)Nc1cccc(C(F)(F)F)c1`, the Potency result is “inactive”.

Regarding `CN(C)C(=O)c1cccc(-c2cnc3sc(NCc4ccc5c(c4)OCO5)nn23)c1`, the Potency result is “inactive”.

As for `CN(C)c1nc(=Nc2cccc(Cl)c2)ss1`, the Potency entry is “inactive”.

Turning to `COc1cccc2sc(N(CCCN(C)C)C(=O)CCS(=O)(=O)c3ccccc3)nc12`, the Potency result was “inactive”.

In the case of `COc1ccc2nc(N3CCN(C(=O)c4ccc([N+](=O)[O-])o4)CC3)sc2c1`, the Potency entry was “inactive”.

On to `COc1c(C(C)C)oc2cc3oc(=O)ccc3cc12`, for which the Potency result is “inactive”.

As to `CN(C(=O)c1cccc(NC(=O)Cc2cccc([N+](=O)[O-])c2)c1)C1CCCCC1`, the Potency entry was “inactive”.

For the molecule `O=c1[nH]c(CCl)nc2cc(-c3ccc(Cl)cc3)sc12`, the Potency entry is “inactive”.

`Oc1c(CN2CCN(c3ccc(F)cc3)CC2)cc(Cl)c2cccnc12`: the Potency entry is “inactive”.

With `CCC(C)N1C(=O)S/C(=C/c2ccc(Sc3nc4ccccc4[nH]3)o2)C1=O` (stereo not given), the Potency result was “inactive”.

For the molecule `OCC1OC(n2cnc3c(N4CCCC4)ncnc32)C(O)C1O` (stereo not given), the Potency entry was “inactive”.

`CCCOc1ccccc1C1CC(=O)Nc2cc3c(cc21)OCO3` (stereo not given): the Potency result was “inactive”.

As to `O=[N+]([O-])c1ccccc1S(=O)(=O)Nc1cccc2cccnc12`, the Potency result is “inactive”.

With `Clc1ccc2c(c1)C1=C(C(c3ccncc3)O2)C(c2ccc(Br)cc2)n2ncnc2N1` (stereo not given), the Potency result is “inactive”.

In the case of `CN(c1ccccc1)S(=O)(=O)c1ccc(C(=O)N2CCN(c3ccccc3Cl)CC2)cc1`, the Potency entry is “inactive”.

With `OCCCNc1nccc(-c2cc(Nc3cccc(Cl)c3)ncn2)n1`, the Potency result is “inactive”.

`O=C(Nc1ccc(C2CC2(Cl)Cl)cc1)c1cccc([N+](=O)[O-])c1` (stereo not given): the Potency entry was “inactive”.

Consider `O=C(Nc1ccc(Br)cn1)c1ccc([N+](=O)[O-])o1`, for which the Potency entry was “inactive”.

Turning to `S=C(NCC1COc2ccccc2O1)Nc1ccc(Br)cc1` (stereo not given), the Potency entry is “inactive”.

Regarding `Cc1nn(-c2ccccc2)c(C)c1/C=N/NC(=O)CSc1nc2ccccc2c(=O)n1-c1ccccc1`, the Potency entry is “inactive”.

`CCOc1ccc(CCN2C(=S)N([C@@H](CC(C)C)CN3CCC[C@@H]3CN3C(=S)NC[C@@H]3Cc3ccc(O)cc3)C[C@@H]2CC(C)C)cc1`: the Potency entry was “inactive”.

Consider `Cc1cccc(NS(=O)(=O)c2ccc(-c3cnc(C4CC4)o3)cc2)c1`, for which the Potency result is “inactive”.

Take `O=C(CCC(=O)N1CCN(S(=O)(=O)c2ccc(Cl)cc2)CC1)NCc1cccc(C(F)(F)F)c1`: the Potency result is “inactive”.

With `COc1cccc(CNc2nc(NCc3ccccc3OC)nc3ccsc23)c1`, the Potency entry was “inactive”.

`COC(=O)COc1cccc2c(=O)n(CC(=O)NCc3ccccc3)ccc12`: the Potency entry was “inactive”.

Regarding `c1ccc(-c2cn3c(n2)CCc2ccc4cccnc4c2-3)cc1`, the Potency entry is “inactive”.

As for `Cc1ccc(S(=O)(=O)Nc2ccc3c(c2)C(=O)N([C@H](C)CO)C[C@@H](C)[C@@H](CN(C)C(=O)Nc2cccc4ccccc24)O3)cc1`, the Potency entry is “inactive”.

`COc1ccc(C)cc1S(=O)(=O)N1CCN(S(=O)(=O)c2cc(C(=O)O)ccc2C)CC1`: the Potency entry was “inactive”.
